Experimental data published in PubChem BioAssay AID1946 (Johns Hopkins Ion Channel Center, 2009).
Among all 2,400 compounds or so, about 180 (7.5%) were called active.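 How the source made its calls: active means readout below zero, meaning a drop past 3 SD under the dofetilide-free negative control mean; inactive means the rest.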 Many of the other results were omitted from the sample, so actives are more common in it than they were.

Target: Potassium voltage-gated channel subfamily KQT member 2 (Rattus norvegicus) (UniProt O88943)
Sequence (O88943 whole entry, looked up): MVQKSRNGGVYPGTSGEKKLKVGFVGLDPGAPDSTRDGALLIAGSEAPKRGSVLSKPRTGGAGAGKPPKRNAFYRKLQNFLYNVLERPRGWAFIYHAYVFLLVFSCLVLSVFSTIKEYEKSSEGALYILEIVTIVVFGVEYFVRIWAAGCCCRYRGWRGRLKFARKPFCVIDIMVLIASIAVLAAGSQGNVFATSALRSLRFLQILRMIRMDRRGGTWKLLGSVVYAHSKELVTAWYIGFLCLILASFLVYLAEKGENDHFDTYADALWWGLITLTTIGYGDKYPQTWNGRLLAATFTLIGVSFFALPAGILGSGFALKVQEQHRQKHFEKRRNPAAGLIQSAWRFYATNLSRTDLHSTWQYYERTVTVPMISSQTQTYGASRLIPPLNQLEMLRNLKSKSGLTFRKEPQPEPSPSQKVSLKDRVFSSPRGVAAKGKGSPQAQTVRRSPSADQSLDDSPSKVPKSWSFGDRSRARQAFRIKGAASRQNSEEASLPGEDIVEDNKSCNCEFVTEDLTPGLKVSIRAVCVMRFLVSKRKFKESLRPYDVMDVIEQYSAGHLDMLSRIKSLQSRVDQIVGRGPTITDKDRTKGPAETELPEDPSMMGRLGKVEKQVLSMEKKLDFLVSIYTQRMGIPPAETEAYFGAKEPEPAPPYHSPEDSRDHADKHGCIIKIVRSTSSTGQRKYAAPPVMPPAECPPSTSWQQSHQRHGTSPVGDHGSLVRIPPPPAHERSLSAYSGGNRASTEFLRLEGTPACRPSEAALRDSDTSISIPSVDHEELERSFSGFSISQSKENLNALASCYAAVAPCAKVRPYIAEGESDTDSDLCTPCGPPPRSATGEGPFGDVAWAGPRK
Experiment: rat KCNQ2 channel inhibition by compounds alone, confirmation, counter-screen for hERG block protector project, cell-based, CHO, FluxOR thallium flux (AID 1946)
Details: CHO-KCNQ2 cells, FluxOR thallium flux fluorescence; at 10 µM; hits give low values; zero marks the 3-SD hit cutoff

Structure (SMILES) | activity change vs negative control
Fc1cccc2sc(Nc3nc4c(F)cccc4s3)nc12 | 30.2% (inactive)
Cc1cccc(C(=O)NNC(=S)NC(=O)c2ccccc2)c1 | 26.9% (inactive)
Oc1c(N=NC(=S)Nc2ccccc2F)c2ccccc2n1Cc1ccccc1F | 10.9% (inactive)
O=c1ccn(Cc2ccc(F)cc2)c2ccnc(C(F)(F)F)c12 | -1.9% (active)
CCOc1ccc(NC(=S)NC(=O)c2ccco2)cc1 | 37.5% (inactive)
O=C(N/N=C/c1ccc2cccc(OCc3ccccc3)c2n1)c1ccc(Br)cc1 | 12% (inactive)
CC(NC(=O)c1ccncc1)C(C)(C)C (configuration not stated) | 32.4% (inactive)
Cc1cccc(Cn2c(O)c(N=NC(=S)Nc3ccccc3F)c3ccccc32)c1 | 5.5% (inactive)
Cc1ccc(N=Cc2cc(Cl)cc(Cl)c2O)nc1 | 53.9% (inactive)
CCc1cc2cc(C)cc(C)c2[nH]c1=S | 29.9% (inactive)
O=C(COc1ccccc1)Nc1ccc(F)cc1 | 0.6% (inactive)
CCn1ncc(Cl)c1C(=O)NC(=S)Nc1ccccc1Br | 51.3% (inactive)
O=C(O)c1cc(NN=C2c3ccccc3-c3ccccc32)ccc1Cl | 63.8% (inactive)
COc1cc(C2NC(=O)NC(C)=C2C(=O)OCC2CCCCC2)ccc1O (configuration not stated) | 7.4% (inactive)
Cc1[nH]c(-c2ccccn2)nc(=S)c1Cl | 107% (inactive)
CS(=O)(=O)N(CCc1ccccc1)CC(=O)N1CCN(c2ccc(F)cc2)CC1 | 1.7% (inactive)
COC(=O)c1ccc(/C=C/c2ccc3cccc(OC)c3n2)cc1 | -0.2% (active)
CCOC(=O)/C(C)=N/NC(=O)c1cccc([N+](=O)[O-])c1 | 36.5% (inactive)
Cc1ccc(S(=O)(=O)N(C)C)cc1NC(=S)NC(C)CCCC(C)C (configuration not stated) | -2.5% (active)
CNC(=O)CSc1nnc(-c2ccco2)n1-c1ccccc1 | 7% (inactive)
COc1cccc(NC(=O)c2nn(-c3ccc(OC)cc3OC)c(=O)c3ccccc23)c1 | 15.7% (inactive)
Cc1cc(N2C(=O)C(O)=C(C(=O)c3cccs3)C2c2ccccc2)no1 (configuration not stated) | -1.4% (active)
CCC1(c2ccc(Cl)cc2)NC(=S)N(c2ccccc2)N1 (configuration not stated) | 108% (inactive)
c1ccc(-c2csc(Nc3ccc4c(c3)OCCO4)n2)cc1 | 1.2% (inactive)
Cn1c(=O)c(Sc2ccccc2)c(O)c2ccccc21 | 23.4% (inactive)

Structure (SMILES) | activity change vs negative control
CC1CCN(C(=S)NC(=O)c2ccc(C(C)(C)C)cc2)CC1 | 38.5% (inactive)
CCOc1ccc(C(=O)N(CN2CCCC2=O)c2ccc(C)cc2)cc1 | 44.8% (inactive)
Cc1c(C(=O)NNC(=O)c2ccncc2)oc2ccc(Br)cc12 | -1.5% (active)
COc1cccc(C=NCCCN=Cc2cccc(OC)c2O)c1O | 37.4% (inactive)
CC1CCN(c2ccc3c(c2)S(=O)(=O)c2ccccc2C3=O)CC1 | -10.9% (active)
Cc1ccnc(SCCn2c(N3CC(C)OC(C)C3)nc3c2c(=O)n(C)c(=O)n3C)n1 (configuration not stated) | -2% (active)
Cc1cccc(OCC(=O)NC2CCCc3ccccc32)c1C (configuration not stated) | -10.6% (active)
O=S(=O)(Nc1ccc(O)c2ccccc12)c1ccc(F)cc1 | 1.7% (inactive)
O=C(CCSc1ccc(Br)cc1)c1ccc(O)cc1 | 8.7% (inactive)
O=C(NC(=S)Nc1ccc(C(F)(F)F)cc1)c1csnn1 | 110% (inactive)
Cc1ccc(-c2nc3ccc(Cl)cc3c(=O)n2O)cc1 | 118% (inactive)
O=C(NC(=S)N1CCc2ccccc21)c1ccccc1Cl | 93% (inactive)
CCn1nnnc1SCC(=O)N1c2ccccc2Sc2ccccc21 | 5.3% (inactive)
O=C(NC(=S)Nc1ccccc1N1CCCC1)c1ccco1 | 39% (inactive)
Cc1ccccc1NC1=NC(=S)N(c2ccccc2)C12CCCCC2 | 39.1% (inactive)
Cc1ccc(-c2csc3nc[nH]c(=S)c23)cc1 | 62.4% (inactive)
COC(=O)c1ccc(CSc2ncnc3sc(C)c(C)c23)o1 | 23% (inactive)
CC1CCN(C(=S)NC(=O)c2cccc([N+](=O)[O-])c2)CC1 | 37.1% (inactive)
COc1ccc(NC(=S)NC(=O)c2csnn2)cc1 | 81.7% (inactive)
CCOC(=O)C1=NN(C(=O)c2ccc(C)cc2)C(O)(c2ccc(Cl)cc2)C1 (configuration not stated) | 110% (inactive)
Cc1nc(NCCc2ccc(S(N)(=O)=O)cc2)c2c(C)c(C)sc2n1 | 15.2% (inactive)
S=c1nc(C2CCCCC2)n(-c2ccccc2)[nH]1 | 72.6% (inactive)
Cn1c(NNC(=O)C(c2ccccc2)c2ccccc2)cc(=O)n(C)c1=O | 12.8% (inactive)
CC(Oc1ccc(Br)cc1Br)C(=O)Nc1cccnc1 (configuration not stated) | 7.4% (inactive)
CC(C)c1nc2sc3c(=S)nc[nH]c3c2c2c1CCC2 | 45.5% (inactive)

Structure (SMILES) | activity change vs negative control
COC(=O)CCn1[nH]c(=O)c2ccccc2c1=O | 15.6% (inactive)
O=c1c2[nH]c3ccccc3c2nc2n1CCCS2 | 30.9% (inactive)
CCC1=NN(C(=O)c2ccc(Cl)cc2)C(O)(c2ccc(C)cc2)C1 (configuration not stated) | 11.1% (inactive)
Nc1nnc(SCC(=O)OCc2ccc(F)cc2)s1 | -2.1% (active)
O=C(COc1ccccc1Cl)NC(=S)Nc1ccccc1N1CCCC1 | 6.2% (inactive)
S=c1nc(Cc2ccccc2)[nH]c2ccccc12 | 98.8% (inactive)
COc1ccc(-c2c(C)c3ccc(OCC(C)=O)cc3oc2=O)cc1 | 4.2% (inactive)
CN(C(=S)NC(=O)c1ccc(Cl)cc1)C1CCCCC1 | 26.3% (inactive)
O=C(Nc1nc(=O)c2ccccc2s1)c1ccc(Cl)cc1 | 23.9% (inactive)
COc1ccc(OCC(=O)NNC(=O)C(=O)Nc2ccc(C)cc2)cc1 | 7.7% (inactive)
CCN(CC)c1ccc(NC(=S)NC(=O)c2cccs2)cc1 | 18.4% (inactive)
Cc1ccc(CN2CCN(CC(=O)NC(C)c3ccc4c(c3)OCCO4)C2=O)cc1 (configuration not stated) | 38.3% (inactive)
COc1ccc(OC(=O)Cc2cccc3ccccc23)cc1 | 15.2% (inactive)
NC(=O)c1cccnc1Nc1cccc([N+](=O)[O-])c1 | 0.5% (inactive)
CCCN(Cc1ccccc1)C(=S)NC(=O)c1ccccc1[N+](=O)[O-] | 120% (inactive)
Cc1ccc(C(C)C)c(OCc2n[nH]c(=S)o2)c1 | 32.2% (inactive)
O=c1c2ccc(Cl)cc2[nH]c(=S)n1CCC1=CCCCC1 | 32.4% (inactive)
Cc1cccc(C(=O)NC(=S)NNC(=O)c2ccc(Cl)cc2)c1 | -7.1% (active)
COc1ccc(Cn2c(O)cc(=O)[nH]c2=O)cc1 | 1.4% (inactive)
COCC(=O)Nc1cc(C)cn(Cc2c(F)cccc2Cl)c1=O | -0.6% (active)
O=C(N/N=C/c1cc([N+](=O)[O-])ccc1O)c1ccc(COc2ccc3c(c2)CCC3)o1 | -19.7% (active)
CCOc1ccc(C(C)NC(=S)NC2CCCCC2)cc1 (configuration not stated) | 40.9% (inactive)
CC(/C=C1\SC(=S)N(NS(=O)(=O)c2ccc(C)cc2)C1=O)=C\c1ccccc1 | 32.4% (inactive)
Cc1ccc(C(=O)N/N=C(/CC(=O)c2cccs2)C(F)(F)F)cc1 | 28.2% (inactive)
CC1CCCN(C(=O)COC(=O)c2cc(-c3cccs3)nn2-c2ccccc2)C1 (configuration not stated) | -2.5% (active)

Structure (SMILES) | activity change vs negative control
COc1ccc(/C=C/C(=O)Nc2ccccc2C(=O)O)cc1 | 27.2% (inactive)
CCOc1ccccc1C(=O)NC1CC2CCCC(C1)N2Cc1nnnn1Cc1ccco1 (configuration not stated) | -2.8% (active)
COc1ccccc1C(=O)COC(=O)c1ccc(-n2cnnn2)cc1 | -0.2% (active)
CN(C)CCCN=C(NO)c1ccc(Cl)cc1Cl | 6.6% (inactive)
O=C(NC(=S)Nc1nc(-c2ccc([N+](=O)[O-])cc2)cs1)c1ccco1 | 42% (inactive)
Cc1ccc(Nc2cc(C)nn2-c2nc(C)cc(=O)[nH]2)cc1 | 83.1% (inactive)
COc1ccccc1NC(=O)C1CCCN1C(=O)NCc1ccccc1 (configuration not stated) | -1.2% (active)
C/C(=N\Nc1nc2ccccc2nc1C)c1ccccc1O | 35.1% (inactive)
COc1ccc(C(=O)NCC(=O)OCn2nnc3ccccc3c2=O)cc1OC | 5.4% (inactive)
CCC(C)c1ccccc1NC(=S)NC(=O)c1ccco1 (configuration not stated) | 82% (inactive)
COc1ccc(/C=C2\SC(=N)N(c3nccs3)C2=O)cc1OC | 6.8% (inactive)
COCCCNC(=O)CCc1nnc(Cc2ccc(-c3ccccc3)cc2)o1 | 26.3% (inactive)
O=c1[nH]c(N2CCN(c3ccccc3)CC2)nc2c1CCCC2 | 12% (inactive)
CCCOc1ccc(C(=O)NNC(=S)NC(=O)c2ccco2)cc1 | -4.6% (active)
Cc1nc2ccc(C(=O)O)cc2[nH]1 | 11.1% (inactive)
NC(=O)C1CCN(C(=O)c2cc3c(s2)CCCC3)CC1 | 41.4% (inactive)
Cc1ccccc1C(=O)Nc1nc(=S)ss1 | 82.2% (inactive)
Cc1ccc2oc3c(c(=O)c2c1)C(c1cccs1)N(CCCN(C)C)C3=O (configuration not stated) | 21.6% (inactive)
Cc1ccc(C(C(=O)NC(C)(C)C)N(Cc2cccnc2)C(=O)C(=O)NC2CCCCC2)o1 (configuration not stated) | 14.9% (inactive)
Cc1cccc(N=Cc2cc(Br)cc(Cl)c2O)c1 | 61.7% (inactive)
CSc1nc(C)c2c(n1)N(c1ccc(C(C)C)cc1)CC2 | -2.7% (active)
O=C(Nn1cnnc1)c1ccncc1 | 12.7% (inactive)
